Each structure is given as a SMILES string. Hit rate of the full screen: of about 340,000 compounds, about 6,900 (2%) were called active. Only a selection was taken, and actives are over-represented in it overall. Values without a mark were called inactive. No stated cut-off is given here; in the data, active means inhibition above about 30%; inactive means below that, where a call was filed.

Chain of D(2) dopamine receptor (Homo sapiens) (P14416 whole entry, looked up): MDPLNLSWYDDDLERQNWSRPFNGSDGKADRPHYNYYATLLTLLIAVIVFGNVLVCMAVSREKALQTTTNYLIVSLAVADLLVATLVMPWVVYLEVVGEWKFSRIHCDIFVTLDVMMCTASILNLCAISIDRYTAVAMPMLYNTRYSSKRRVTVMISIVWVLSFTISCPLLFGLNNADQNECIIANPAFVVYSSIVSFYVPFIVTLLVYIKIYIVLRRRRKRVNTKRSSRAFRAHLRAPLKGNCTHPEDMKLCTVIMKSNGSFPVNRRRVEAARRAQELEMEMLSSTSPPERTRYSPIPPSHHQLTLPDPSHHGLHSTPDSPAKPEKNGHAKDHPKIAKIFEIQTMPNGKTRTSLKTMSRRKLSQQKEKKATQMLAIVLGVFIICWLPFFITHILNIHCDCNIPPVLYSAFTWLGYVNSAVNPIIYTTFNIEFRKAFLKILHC

This assay deals with D(2) dopamine receptor (Homo sapiens) (UniProt P14416). The assay is described as follows: HTS Assay for Allosteric Antagonists of the Human D2 Dopamine Receptor: Primary Screen for Antagonists. Further: 0% is about no effect. To be noted: HEK293 TREx D2 cells, calcium flux, dopamine EC80; at 10 µM; stronger effect = higher value. Summed up:
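Tetracycline-induced HEK293 TREx cells expressing D2 receptor forced-coupled to calcium signalling, loaded with no-wash calcium dye. Compounds added and calcium flux read 180 s, then dopamine added at EC80 and read a further 180 s.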
On the technique in general: A change in cytosolic calcium serves as a functional read-out for many receptors and channels.
Turning to `CCCC(C)NC(=O)C1CCN(C(=O)C2CC(=O)N(c3ccc(C)cc3)C2)CC1` (centres undefined), the inhibition – broadly, the drop in the measured response relative to a control, in per cent – is 33% (active).
The same measure for `CN(C)C(CNC(=O)c1cccc(S(=O)(=O)Nc2ccc(Br)cc2)c1)c1ccco1` (centres undefined): 22.1%.
Take `Cc1ccc(-c2nn(-c3ccccc3)cc2/C=N/NC(=O)c2ccc3c(c2)OCO3)cc1`: the inhibition was 31.8% (active).
The same measure for `O=C(N/N=C/c1c[nH]c2ccccc12)c1cc2ccccc2o1`: -9.07%.
The value for `CC1(NC(=O)CCS(=O)(=O)c2ccc(Cl)cc2)CCS(=O)(=O)C1` (centres undefined) was 9.74%; that for `Cc1ccc(CNC(=O)c2cc(-c3ccccc3C)n(CC3CC(c4cccc([N+](=O)[O-])c4)=NO3)n2)cc1` (centres undefined) was 6.93%.
For `COc1ccc(S(=O)(=O)N2CCOCC2)cc1NC(=O)CSc1cc(C)ccc1C`, the inhibition was -16%.
Turning to `CSc1ncccc1C(=O)Nc1ccc2c(c1)OCO2`, the inhibition was -3.04%.
The same measure for `Cc1c(NC(=O)CN2C(=O)C(=O)N(Cc3ccccc3)C2=O)c(=O)n(-c2ccccc2)n1C`: -13.5%; for `CC(C)C[C@H](NC(=O)C1CCC(CNC(=O)[C@@H]2CCCN2C(=O)OC(C)(C)C)CC1)C(=O)O` (some centres undefined): -15.8%.
For the compound `Cc1ccc(N2CC(C(=O)NCCS(=O)(=O)N3CCN(c4ccccc4)CC3)CC2=O)cc1` (centres undefined), the inhibition was 8.52%.
The same measure for `CC(C)(C)OC(=O)NCCCCCNC(=O)c1[nH]cnc1C(=O)Nc1nccs1`: -7.74%.
The value for `CC(=O)c1cc(C#N)c(SCC(=O)C(C)(C)C)nc1C` was -15%.
As for `Cc1cnc(NC(=O)CSc2nnc(-c3ccccc3)n2Cc2ccccc2)s1`, the inhibition was 8.7%.
The same measure for `COC(=O)c1c(C)[nH]c(C(=O)/C=C/c2ccc(Cl)cc2)c1C`: 40.8% (active); for `C[C@@H](NC(=O)c1nc[nH]c1C(=O)N1CCN(C(=O)OC(C)(C)C)CC1)c1ccccc1`: 4.62%; for `Cc1cc(C)cc(-c2nnc(SCC(=O)NC3CC3)o2)c1`: 5.88%.
The same measure for `Cc1ccc(C)c(CN2CCC(CNC(=O)Nc3ccc(C)c(F)c3)CC2)c1`: -38%; for `CCc1nnc(NC(=O)CSc2nnc(-c3ccncc3)n2Cc2ccccc2)s1`: 30.7% (active); for `COc1ccc(N2CCN(Cc3nnc(-c4ccccc4)o3)CC2)cc1`: 9.11%.
The same measure for `CN(C(=O)CSc1nnc(-c2ccc3c(c2)OCO3)o1)C1CCS(=O)(=O)C1` (centres undefined): 8.68%; for `O=C(NC(=S)N1CCN(Cc2ccccc2)CC1)c1ccccc1`: 31.2% (active); for `O=C(CCc1nc2sc3c(c2c(=O)[nH]1)CCCC3)NCC(=O)Nc1ccccc1Br`: 11%.
On to `Nc1ccc(C(=O)N2CCN(S(=O)(=O)c3ccc(Cl)cc3)CC2)cc1[N+](=O)[O-]`, for which the inhibition was 1.49%.
On to `COc1ccccc1OCCNC(=O)C(CCSC)NC(=O)COc1ccccc1` (centres undefined), for which the inhibition is 0.971%.
With `COc1ccc(C(=O)NC2CC2)cc1OC1CCN(Cc2ccc(SC)cc2)CC1`, the inhibition is 2.51%.
Turning to `COc1ccc(C2C(C#N)=C(N)Oc3n[nH]c(C)c32)cc1CN1CCN(c2ccc(F)cc2)CC1` (centres undefined), the inhibition was 53.9% (active).
`COc1ccc2cc(C3=CC(=O)C[C@H](c4ccc5c(c4)OCO5)C3)ccc2c1`: the inhibition was 13.1%.
As for `N#Cc1cccc(NC(=O)C2CCCN(C(=O)c3ccc(Cl)cc3)C2)c1` (centres undefined), the inhibition is 19.5%.
Regarding `O=C(CN1CCCCC1)NC(=O)Nc1ccccc1F`, the inhibition was -3.1%.
The same measure for `COc1ccccc1/C=C/CN1CCC(CO)(Cc2ccccc2)CC1`: 53.2% (active); for `O=C(Cn1cc(-c2nnnn2-c2ccc(Cl)cc2)c(=O)c2ccccc21)c1ccccc1`: -5.55%.
The value for `Cn1c(-c2ccc(F)cc2)cc2onc(-c3ccccc3Cl)c2c1=O` was 8.07%.
`CC(C)C[C@H](NC(=O)Nc1cccc(C(F)(F)F)c1)C(=O)O`: the inhibition is 7.87%.
The same measure for `CC1CCCCC1NC(=O)COC(=O)Cc1ccc(Cl)cc1` (centres undefined): -14.4%; for `CCc1ccc(NC(=O)Cn2ncn3c(cc4ccccc43)c2=O)cc1`: 12.2%.
Regarding `CCOc1ccc(C(=O)CCC(=O)Nc2ccncc2)cc1`, the inhibition is -7.41%.
The same measure for `O=CN1CCN(C(=O)c2ccc(Br)o2)CC1`: -1.93%; for `COc1cc2c(cc1OC)CN(C(C)C(=O)Nc1cccc(S(=O)(=O)N3CCOCC3)c1)CC2` (centres undefined): 15.6%.
Regarding `Cc1cc(C(=O)N/N=C\C(Br)=C\c2ccccc2)c(C)o1`, the inhibition is 1.9%.
The same measure for `O=C(NCCCN1CCN(c2ccccc2F)CC1)C1CCC(=O)N1C1CCCCC1` (centres undefined): 55.7% (active); for `C=CCN1C(=O)C(O)(CC(=O)c2ccccn2)c2ccccc21` (centres undefined): 3.67%; for `N/C(Cc1ccc([N+](=O)[O-])cc1)=N\OC(=O)C1CCCCC1`: 2.32%.
Take `COc1ccc(-c2cc(C(=O)NCCCN3CCCC3=O)c3ccccc3n2)cc1OC`: the inhibition is 13.7%.
In the case of `CCOC(=O)c1ccccc1NC(=O)COC(=O)C(Cc1c[nH]c2ccccc12)NC(C)=O` (centres undefined), the inhibition is -6.93%.
The same measure for `CCC(C)N(C(=O)CSc1ncnc2c1cnn2-c1ccccc1)C1CCS(=O)(=O)C1` (centres undefined): 1.86%.
The value for `CS(=O)(=O)N1CCC(C(=O)N2CCN(c3ccccc3)CC2)CC1` was 47.3% (active).
As for `COc1ccc(Cc2nnc(SCC(=O)N(c3ccccc3)C(C)C)n(N)c2=O)cc1`, the inhibition was -8.57%.
As for `CCC(C)NC(=O)c1ccc(NC(=O)CC2SC(N3CCCCC3)=NC2=O)cc1` (centres undefined), the inhibition was -4.54%.
The value for `O=C(CCC(=O)c1cccs1)NCc1ccccc1` was 34.9% (active); that for `CC(C)N(Cc1nnc(-c2ccccc2Br)o1)C(=O)c1cc(Cl)nc2ccccc12` was -0.847%; that for `COc1ccccc1C(=O)NCC(=O)OCC(=O)Nc1nnc(-c2ccccc2)o1` was 1.12%.
For `O=C(O)c1cc(S(=O)(=O)Nc2ccc3cn[nH]c3c2)ccc1Br`, the inhibition was -28.4%.
As to `CCN(CC(=O)Nc1ccccc1C(=O)NC1CC1)Cc1cccs1`, the inhibition was 0.568%.
The value for `Cc1ccc(-n2nc(C)c(/C=N/NC(=O)c3cccs3)c2Cl)cc1` was 32.5% (active).
Consider `O=C(CC(c1ccccc1)c1ccccc1)NCC(O)c1ccc([N+](=O)[O-])cc1` (centres undefined), for which the inhibition is -8.44%.
The same measure for `COC(=O)c1ccc(CN(c2ccccc2OC)S(=O)(=O)c2cccs2)o1`: 36% (active); for `O=C(Nc1ccccc1F)c1ccc(S(=O)(=O)N2CCCCCC2)cc1`: -10.1%; for `CC(=O)c1ccc(N2CCN(C(=O)c3ccc(Cl)c(S(=O)(=O)NC4CC4)c3)CC2)c(F)c1`: 8.05%.
The same measure for `O=C(COC(=O)Cn1[nH]c(=O)c2ccccc2c1=O)Nc1ncc(Cl)cc1Cl`: -24.9%.
The same measure for `O=C(CCCCCn1c(=O)[nH]c2ccccc2c1=O)NCCc1c[nH]c2ccccc12`: 39.1% (active).
In the case of `COc1ccccc1C(=O)Nc1ccc(OCC(=O)N2CCCCC2)cc1`, the inhibition was -21.7%.
For `O=C(CN1CCN(c2ccc(O)cc2)CC1)Nc1cc(S(=O)(=O)N2CCOCC2)ccc1Cl`, the inhibition is -10.8%.
The value for `Cc1ccc(-c2nn(-c3ccccc3)cc2C(=O)NC2CCC(O)CC2)cc1` (centres undefined) was 11.3%.
The value for `Cc1cccc(NS(=O)(=O)c2cccc(C(=O)NNC(=O)c3ccccc3O)c2)c1` was -12.1%.
The value for `CCC1CCC2(CC1)NC(=O)N(CC(=O)Nc1ccc(OC)cc1)C2=O` (centres undefined) was 21.9%.
`CCCc1nc2ccccc2c(C(=O)OCc2nnc(-c3cc(OC)c(OC)c(OC)c3)o2)c1CC`: the inhibition is 38% (active).
The same measure for `Cc1ccc(C(=O)OCC(=O)N2CC(C)CC(C)C2)cc1S(=O)(=O)N1CCCCC1` (centres undefined): 19.3%.
The same measure for `COC(=O)Cc1ccc(OC(=O)C2CCN(S(=O)(=O)c3ccc(OC)c(OC)c3)CC2)cc1`: -7.28%; for `Cc1csc(=O)n1CCC(=O)OCC(=O)NNC(=O)c1ccc(Br)cc1`: -9.52%; for `O=C(CN1C(=O)CCC1=O)Nc1ccc(S(=O)(=O)N2CCOCC2)cc1`: 10.1%.
On to `CN(Cc1ccccc1Cl)C(=O)C1CCC(=O)N(CCc2cccc(F)c2)C1` (centres undefined), for which the inhibition is -0.289%.
The value for `N/C(=N\OC(=O)N1c2ccccc2Sc2ccccc21)c1ccc(Br)cc1` was -13.7%; that for `CCCCCN(C(=O)CCC(=O)OCCOc1ccc(OC)cc1)c1c(N)n(CCCC)c(=O)[nH]c1=O` was -2.34%; that for `CCCCSc1nc2ccccc2[nH]1` was 22.4%.
Regarding `O=C(COC(=O)C1(c2ccc(F)cc2)CCCC1)N1CCNC1=O`, the inhibition was 7.82%.
The same measure for `COc1ccccc1-c1cc(C(=O)NCCCn2ccnc2)no1`: 45.9% (active); for `CCOC(=O)Nc1ccc(S(=O)(=O)N(C)C(C)C)cc1`: 2.07%.
The value for `CC1CN(CCCOc2ccccc2-c2ccccc2)CC(C)O1` (centres undefined) was 49.7% (active).
In the case of `COc1ccc2c(C)cc(SCC(=O)NCC3CCCO3)nc2c1` (centres undefined), the inhibition is 0.454%.
The value for `CCOc1ccc(CCNC(=O)COC(=O)CCS(=O)(=O)c2ccc(C)cc2)cc1OCC` was -15.8%.
Turning to `Cc1cccc(C)c1NC(=O)COC(=O)c1c(C)nn(-c2ccccc2)c1C`, the inhibition is 1.57%.
The same measure for `CCn1c(=O)cc(OCC(=O)NCCCN2CCN(c3cccc(Cl)c3)CC2)c2ccccc21`: 78.9% (active); for `OCCNCCCCOc1ccccc1F`: 4.36%; for `COc1ccc(OC)c(NC(=S)N2CCc3ccccc3C2)c1`: 16.6%.
Turning to `O=C(Nc1ccc(N2CCOCC2)c(Cl)c1)c1ccc(S(=O)(=O)N2CCOCC2)cc1`, the inhibition is 34.4% (active).
The same measure for `O=C(CN1CCN(c2ccc(Cl)cc2)CC1)c1ccccc1`: 22.1%; for `COc1ccc(CCNC(=O)COc2ccc3c(c2)OCO3)cc1`: -6.03%.
The value for `CCOC(=O)C1CCCN(C(=O)c2ccc(C)c(S(=O)(=O)N3CCCCC3)c2)C1` (centres undefined) was -2.03%.

These data come from PubChem BioAssay AID485344 (National Center for Advancing Translational Sciences (NCATS), 2010).
